Compound activity from PubChem BioAssay.
In the library only some 1.5% were active in any assay of this set; here they are far more common.
PvdQ inh: P. aeruginosa PvdQ acylase inhibitors, primary screen, biochemical, fluorescence, plate reader and imaging, single point. PvdQ acylase [Pseudomonas aeruginosa LESB58]. purified PvdQ acylase. inhibition, % at 10 µM. 340,000 compounds, 0.063% hits; in the data active means inhibition above about 30%, passing the limit was not always enough;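 further: 0% = vehicle neutral wells and 100% = reference inhibitor wells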
dFosB act-1: activators of delta FosB homodimer, primary screen, biochemical, fluorescence polarization, TAMRA-CDK5 oligo, single point; Protein FosB (Mus musculus), P13346; purified delta FosB; percent of positive-control signal above neutral wells; activation, % at 25 µM; 340,000 compounds, 0.99% hits; AID 493131, 2011;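 active means mean activation above about 17%, with every replicate also reaching it, limit read from the data, passing the limit was not always enough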
CFTR F508del cor: F508del CFTR correction, initial screen, CFBE line, single point; CFBE cells, YFP halide quenching; stimulated with forskolin plus potentiator P3; % fluorescence drop versus neutral controls; activity (quench increase), % at 7.58 µM; 350,000 compounds, 0.36% hits; AID 720511, 2013;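 active means mean added fluorescence quench of at least 8% versus neutral control, with both replicates also reaching 8%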;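 further: cells transiently co-express mutant CFTR-F508del with the halide-sensitive YFP; corrector assay measuring rescue of mutant channel to the surface after 24 h compound exposure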
Glyco luc inh: increase of ERlucT glycosylation luciferase signal, primary screen, N-linked glycosylation inhibitor project, D54 ERlucT cells, luminescence, set 2; D54 ERlucT glycosylation luciferase reporter, 24 h; percent of 100 nM tunicamycin response; reporter increase, % at 12.5 µM; 360,000 compounds, 0.23% hits; AID 588692, 2011;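 active means mean luciferase reporter signal, scaled so untreated is 0 and the glycosylation-blocking control 100, at or above a set limit in every replicate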;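 further: luciferase carries N-glycosylation sites so blocking glycosylation raises the light; 0% = median of neutral control wells and 100% = median of 100 nM tunicamycin wells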
RAD52 anneal inh: RAD52 DNA annealing inhibitors, primary screen, biochemical, FRET, single point, set 2. DNA repair protein RAD52 homolog (Homo sapiens), P43351. recombinant RAD52 DNA annealing, FRET fluorescence. inhibition, % at 18.7 µM. 360,000 compounds, 0.46% hits. AID 651710, 2012;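 active means every replicate showing at least 50% inhibition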
RAD54 branch: inhibitors of human RAD54 branch migration, primary screen, biochemical, fluorescence, single point | RAD54 Holliday junction branch migration, FAM/BHQ fluorescence | inhibition, % at 10.4 µM | 360,000 compounds, 0.14% hits;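 active means mean normalized replicate activity at least 40 and at least half of replicates scoring 40 or more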;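 further: 0% = median of neutral control wells and 100% = median of positive control wells; inhibitors cause a drop in the FAM fluorescence signal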
Target sequence (Q92698 whole entry, looked up): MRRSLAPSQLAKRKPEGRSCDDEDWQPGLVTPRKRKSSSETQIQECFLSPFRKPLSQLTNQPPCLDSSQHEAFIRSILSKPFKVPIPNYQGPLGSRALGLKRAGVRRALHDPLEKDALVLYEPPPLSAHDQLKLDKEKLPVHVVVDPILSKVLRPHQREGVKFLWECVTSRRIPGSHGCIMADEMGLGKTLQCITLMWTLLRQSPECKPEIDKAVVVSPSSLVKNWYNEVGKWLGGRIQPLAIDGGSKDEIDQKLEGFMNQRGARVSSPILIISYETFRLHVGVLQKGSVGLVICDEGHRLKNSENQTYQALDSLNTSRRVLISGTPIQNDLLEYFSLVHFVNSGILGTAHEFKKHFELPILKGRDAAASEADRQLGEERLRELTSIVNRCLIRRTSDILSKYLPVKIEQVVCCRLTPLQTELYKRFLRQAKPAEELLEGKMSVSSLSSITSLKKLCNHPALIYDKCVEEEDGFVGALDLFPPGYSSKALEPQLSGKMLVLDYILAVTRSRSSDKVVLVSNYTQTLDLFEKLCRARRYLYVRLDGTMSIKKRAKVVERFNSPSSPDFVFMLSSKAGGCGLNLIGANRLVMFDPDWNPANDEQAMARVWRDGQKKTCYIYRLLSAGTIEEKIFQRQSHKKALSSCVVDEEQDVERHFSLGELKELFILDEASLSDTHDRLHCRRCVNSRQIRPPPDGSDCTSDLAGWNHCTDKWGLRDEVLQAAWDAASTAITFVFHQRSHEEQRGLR
dFosB act-2: activators of mouse delta FosB DNA binding, confirmation, biochemical, fluorescence polarization, TAMRA-CDK5 oligo, cherry-picked samples; purified delta FosB; normalised: neutral wells 0, positive control 100; AID 588690, 2011; activation, % at 24.9 µM; shares compounds with dFosB act-1; 2,400 tested, under 10 active;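 active means highest replicate activation at or above 34% and every replicate reaching that threshold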;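 further: higher polarization means more probe DNA bound by delta FosB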
* hit, by the source's call.

What do the screens show for `Cc1noc(C)c1S(=O)(=O)Nc1ccc2c(c1)C(=O)N([C@@H](C)CO)C[C@H](C)[C@H](CN(C)C(=O)Cc1ccccc1)OCCCC[C@H](C)O2`?
CFTR F508del cor: -2; RAD52 anneal inh: -8; RAD54 branch: 4

Results for CCc1ccc(CNC(=O)CCn2nc(C)c3c(C)n(-c4ccccc4)nc3c2=O)cc1 ?
PvdQ inh: 0; dFosB act-1: 73*; CFTR F508del cor: -4; Glyco luc inh: -1; RAD52 anneal inh: -6; RAD54 branch: 4; dFosB act-2: 6

What do the screens show for `CN(C)CCN(C(=O)c1ccc2ccccc2c1)c1nc2ccc(Br)cc2s1`?
PvdQ inh: 3; dFosB act-1: 15; CFTR F508del cor: -1; Glyco luc inh: -2; RAD52 anneal inh: 2; RAD54 branch: 1

How did O=C(NCc1ccccc1Cl)c1ccc(NC2=NC3CS(=O)(=O)CC3S2)cc1 (stereo unspecified) do in these assays?
PvdQ inh: 3; dFosB act-1: 29*; CFTR F508del cor: -2; Glyco luc inh: -1; RAD52 anneal inh: -9; RAD54 branch: 11; dFosB act-2: 4

What do the screens show for `O=C(Nc1nc(-c2ccc3ccccc3c2)cs1)c1ccc(N2C(=O)CCC2=O)cc1`?
PvdQ inh: -14; dFosB act-1: 45*; CFTR F508del cor: -6; Glyco luc inh: 7; RAD52 anneal inh: -46; RAD54 branch: -3; dFosB act-2: -2

What do the screens show for `COc1ccc(CC(=O)OCC(=O)Nc2ccc(C(=O)Nc3ccc(OC)cc3)cc2)cc1`?
PvdQ inh: -15; dFosB act-1: 22*; CFTR F508del cor: 0; Glyco luc inh: -1; RAD52 anneal inh: -20; dFosB act-2: 6

How did Cc1ccc(-c2ccc3c(c2)O[C@@H](CN(C)C(=O)Nc2ccccc2)[C@@H](C)CN([C@@H](C)CO)S3(=O)=O)cc1 do in these assays?
CFTR F508del cor: 0; RAD52 anneal inh: -10; RAD54 branch: 12

Results for O=C(Cn1nc(C(=O)O)c2ccccc2c1=O)Nc1ccccc1C(F)(F)F ?
PvdQ inh: -14; dFosB act-1: 78*; CFTR F508del cor: -1; Glyco luc inh: -1; RAD52 anneal inh: -3; RAD54 branch: -11; dFosB act-2: 4

How did NC(=O)CC(NC(=O)c1ccc(Br)cc1)c1ccc(NC2CCCCC2)c([N+](=O)[O-])c1 (stereo unspecified) do in these assays?
PvdQ inh: -15; dFosB act-1: 42*; CFTR F508del cor: 1; Glyco luc inh: 24; RAD52 anneal inh: -7; RAD54 branch: 0; dFosB act-2: 8

Results for Cc1ccc(S(=O)(=O)Nc2ccc3c(c2)CC(=O)N([C@@H](C)CO)C[C@H](C)[C@H](CN(C)Cc2ccc(-c4ccccc4)cc2)O3)cc1 ?
CFTR F508del cor: 8; RAD52 anneal inh: 19; RAD54 branch: -4

What do the screens show for `C[C@@H]1CN([C@H](C)CO)C(=O)Cc2cc(NC(=O)Cn3cnnn3)ccc2O[C@H]1CN(C)S(=O)(=O)c1ccc(F)cc1`?
CFTR F508del cor: -1; RAD52 anneal inh: -5; RAD54 branch: 7

How did Cc1cccc(NC(=O)Cc2nnc(NC(=O)Nc3ccccc3F)s2)c1 do in these assays?
PvdQ inh: -13; dFosB act-1: 40*; Glyco luc inh: -2; RAD52 anneal inh: -19; dFosB act-2: 2

What do the screens show for `Cc1ccc(CSc2nnc(NC(=O)Cn3cnc4ccccc4c3=O)s2)cc1`?
PvdQ inh: -25; dFosB act-1: 31*; CFTR F508del cor: 0; Glyco luc inh: -1; RAD52 anneal inh: -37; dFosB act-2: -4

Results for CCOc1ccc(CCN2C(=S)N([C@@H](CC(C)C)CN3CCCC3CN3C(=S)NC[C@@H]3CC(C)C)C[C@@H]2Cc2ccc(O)cc2)cc1 (stereo partly specified) ?
PvdQ inh: -5; dFosB act-1: 37*; CFTR F508del cor: -1; Glyco luc inh: -12; RAD52 anneal inh: -23; RAD54 branch: 6; dFosB act-2: 3

How did C[C@H]1CN([C@@H](C)CO)C(=O)Cc2cc(NC(=O)c3ccncc3)ccc2O[C@@H]1CN(C)S(C)(=O)=O do in these assays?
CFTR F508del cor: 0

How did Oc1oc(-c2ccccc2Br)nc1C=Nc1ccc(Br)cn1 do in these assays?
PvdQ inh: -16; dFosB act-1: 47*; CFTR F508del cor: -1; Glyco luc inh: 4; RAD52 anneal inh: -7; RAD54 branch: 1; dFosB act-2: -2

Results for CC(C)c1ccc(NC(=O)C2CC(=O)Nc3nc4ccccc4n32)cc1 (stereo unspecified) ?
PvdQ inh: -13; dFosB act-1: 81*; CFTR F508del cor: 1; Glyco luc inh: 0; RAD52 anneal inh: -14; RAD54 branch: 5; dFosB act-2: 5

What do the screens show for `O=C(Oc1c(CN2CCOCC2)cc(Cl)c2cccnc12)c1ccccc1`?
PvdQ inh: -7; dFosB act-1: -8; Glyco luc inh: -8; RAD52 anneal inh: -12

What do the screens show for `CN(C)c1nc(N)nc(CSc2nc3cc(Cl)ccc3o2)n1`?
PvdQ inh: -5; dFosB act-1: 28*; Glyco luc inh: 2; RAD54 branch: -6; dFosB act-2: 6

What do the screens show for `CCCC(=O)Nc1ccc2c(c1)nc(CN1CCN(C(=O)OCC)CC1)n2C`?
PvdQ inh: 4; dFosB act-1: -3; CFTR F508del cor: 5; Glyco luc inh: 3; RAD52 anneal inh: -10; RAD54 branch: -8

How did Cc1cc(NC(=O)CSc2nc(N)c(NC(=O)c3ccc(F)c(F)c3)c(=O)[nH]2)no1 do in these assays?
PvdQ inh: -6; dFosB act-1: 57*; CFTR F508del cor: -5; Glyco luc inh: 1; RAD52 anneal inh: -6; RAD54 branch: 3; dFosB act-2: 5

What do the screens show for `Cc1cc(C)cc(NC(=O)C(OC(=O)c2ccc(NC(=O)CC#N)cc2)c2ccccc2)c1` (stereo unspecified)?
PvdQ inh: -14; dFosB act-1: 28*; CFTR F508del cor: 3; Glyco luc inh: 2; RAD52 anneal inh: -90; dFosB act-2: 3

How did Cc1c(N)cccc1-n1cnnn1 do in these assays?
PvdQ inh: -10; dFosB act-1: -5; CFTR F508del cor: 4; Glyco luc inh: 0; RAD52 anneal inh: -10

What do the screens show for `CO[C@@H]1CN(C)C(=O)c2ccc(NC(=O)C3CCOCC3)cc2OC[C@H](C)N(C(C)=O)C[C@@H]1C`?
CFTR F508del cor: -2; RAD52 anneal inh: -2; RAD54 branch: 9

Results for COc1ccc(CN(C)C[C@@H]2OCCCC[C@@H](C)Oc3ccc(NS(=O)(=O)c4cn(C)cn4)cc3C(=O)N([C@H](C)CO)C[C@@H]2C)cc1 ?
CFTR F508del cor: -1; RAD52 anneal inh: 19; RAD54 branch: 3
